# Calls of active or inactive are those of the source.
# Legend:
# [1] = compounds binding Alexa647 anti-His antibody – biochemical, small-molecule microarray, 635 nm fluorescence, artefact control for SMM control protein annotation, primary screen (AID 1128); conditions: higher = more signal;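 note: score merges feature fluorescence with signal-to-noise for each printed compound spot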
# [2] = test system: Human papillomavirus type 1a E7 protein (residues 1-88); assay: HPV1a E7 small-molecule binders, primary screen, biochemical, small-molecule microarray, residues 1-88, 635 nm (AID 1129); conditions: small-molecule microarray binding, fluorescence 635 nm; higher = more signal
# [3] = target: Focal adhesion kinase 1 (Homo sapiens) (UniProt Q05397); assay: PTK2 protein binding on printed compound slides – biochemical, small-molecule microarray, 635/667 nm fluorescence, BSA, DTT, primary screen (AID 1130); conditions: 635 nm fluorescence, higher = more signal;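 note: composite of spot emission at 667 nm and signal to noise over triplicate slides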
# Chain of Focal adhesion kinase 1 (Homo sapiens) (Q05397 whole entry, looked up): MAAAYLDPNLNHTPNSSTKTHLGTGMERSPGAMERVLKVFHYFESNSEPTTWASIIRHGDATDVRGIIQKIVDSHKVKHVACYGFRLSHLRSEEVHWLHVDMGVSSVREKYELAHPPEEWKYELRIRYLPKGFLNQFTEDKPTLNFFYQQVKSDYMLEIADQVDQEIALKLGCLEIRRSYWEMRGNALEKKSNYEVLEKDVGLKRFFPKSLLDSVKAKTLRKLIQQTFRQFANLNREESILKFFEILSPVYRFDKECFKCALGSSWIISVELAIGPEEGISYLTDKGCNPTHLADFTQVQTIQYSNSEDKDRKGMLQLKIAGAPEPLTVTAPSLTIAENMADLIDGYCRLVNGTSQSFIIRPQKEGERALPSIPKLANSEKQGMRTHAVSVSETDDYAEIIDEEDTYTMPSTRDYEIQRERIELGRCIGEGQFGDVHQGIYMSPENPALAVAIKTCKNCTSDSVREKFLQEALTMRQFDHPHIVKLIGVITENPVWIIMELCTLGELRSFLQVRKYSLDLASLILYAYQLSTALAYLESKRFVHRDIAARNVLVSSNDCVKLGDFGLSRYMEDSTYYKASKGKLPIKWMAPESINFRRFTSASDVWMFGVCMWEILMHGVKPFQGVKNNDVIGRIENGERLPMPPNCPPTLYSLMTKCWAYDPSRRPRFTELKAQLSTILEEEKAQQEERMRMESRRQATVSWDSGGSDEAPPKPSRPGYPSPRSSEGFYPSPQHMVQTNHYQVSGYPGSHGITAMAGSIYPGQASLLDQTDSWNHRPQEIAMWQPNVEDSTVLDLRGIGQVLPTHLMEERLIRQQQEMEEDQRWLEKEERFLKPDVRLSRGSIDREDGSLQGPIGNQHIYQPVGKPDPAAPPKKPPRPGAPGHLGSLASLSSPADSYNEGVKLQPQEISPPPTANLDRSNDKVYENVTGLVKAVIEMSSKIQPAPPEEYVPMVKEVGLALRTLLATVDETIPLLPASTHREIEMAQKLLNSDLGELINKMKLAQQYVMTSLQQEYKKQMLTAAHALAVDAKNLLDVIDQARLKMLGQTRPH
# [4] = test system: Fibrinogen (Alexa647-labelled); assay: Alexa647-fibrinogen binding to printed small molecules – biochemical, small-molecule microarray, 635/667 nm fluorescence, artefact control for SMM control-protein annotation, profiling panel (AID 1131); conditions: fibrinogen-A647 binding fluorescence, higher = more signal;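 note: z-score merges 667 nm fluorescence with per-spot signal-to-noise over triplicate slides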
# [5] = target: Follistatin (Homo sapiens) (UniProt P19883); assay: FST protein binding to printed compounds – biochemical, small-molecule microarray, 635/667 nm fluorescence, primary screen (AID 1132); conditions: 635 nm fluorescence, higher = more signal
# Chain of Follistatin (Homo sapiens) (P19883 whole entry, looked up): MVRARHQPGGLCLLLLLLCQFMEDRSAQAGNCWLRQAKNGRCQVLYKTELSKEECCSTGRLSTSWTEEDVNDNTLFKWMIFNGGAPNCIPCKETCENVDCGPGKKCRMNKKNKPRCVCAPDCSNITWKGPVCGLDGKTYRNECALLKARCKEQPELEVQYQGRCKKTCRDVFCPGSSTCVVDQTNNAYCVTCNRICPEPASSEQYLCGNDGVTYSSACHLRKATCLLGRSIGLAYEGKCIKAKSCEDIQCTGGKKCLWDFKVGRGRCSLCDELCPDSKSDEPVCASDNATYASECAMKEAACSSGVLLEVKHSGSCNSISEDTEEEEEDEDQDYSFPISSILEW
# [6] = target: Fibroblast growth factor 2 (Homo sapiens) (UniProt P09038); assay: basic fibroblast growth factor binding to printed compounds – biochemical, small-molecule microarray, 635/667 nm fluorescence, primary screen (AID 1133); conditions: FGF2, fluorescence 635/667, higher = more signal
# Chain of Fibroblast growth factor 2 (Homo sapiens) (P09038 whole entry, looked up): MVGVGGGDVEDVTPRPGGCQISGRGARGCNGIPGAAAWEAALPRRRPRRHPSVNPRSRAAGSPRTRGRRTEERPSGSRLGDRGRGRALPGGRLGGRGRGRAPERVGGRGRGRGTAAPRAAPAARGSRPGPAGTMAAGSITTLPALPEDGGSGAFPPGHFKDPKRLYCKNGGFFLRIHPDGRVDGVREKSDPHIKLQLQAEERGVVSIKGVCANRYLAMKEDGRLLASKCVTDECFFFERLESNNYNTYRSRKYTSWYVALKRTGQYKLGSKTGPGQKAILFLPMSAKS
# [7] = JC-1 mitochondrial potential readout, lung cancer cells – cell-based, A549, JC-1 fluorescence, basal, 24 h, 100 nL, profiling panel (AID 1138); conditions: higher = more signal;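 note: A549 lung adenocarcinoma cells under basal conditions with no added stimulus; test concentration not given here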
# Lefty1 = Lefty1 protein binding to printed compounds – biochemical, small-molecule microarray, 635/667 nm fluorescence, primary screen (AID 1139); conditions: fluorescence 635/667, higher = more signal
# [8] = test system: wheat germ agglutinin (Triticum aestivum), Alexa647-labelled; assay: Alexa647-WGA lectin binding to printed small molecules – biochemical, small-molecule microarray, 635/667 nm fluorescence, artefact control for SMM control-protein annotation, profiling panel (AID 1140); conditions: WGA-A647 binding, 635 nm fluorescence, higher = more signal;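 note: score merges 667 nm feature emission with signal to noise over triplicate slides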
# [9] = target: Luciferin 4-monooxygenase (Photinus pyralis) (UniProt P08659); assay: inhibition of purified Photinus pyralis luciferase – biochemical, luminescence, purified enzyme, 2006 set, primary screen (AID 1141); conditions: purified firefly luciferase, SteadyGlo luminescence, 30 min; higher = more signal, called active from +8 up or from −8 down;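 note: cell-free assay with purified firefly luciferase at 100 ng per well in PBS; test concentration not given here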
# Chain of Luciferin 4-monooxygenase (Photinus pyralis) (P08659 whole entry, looked up): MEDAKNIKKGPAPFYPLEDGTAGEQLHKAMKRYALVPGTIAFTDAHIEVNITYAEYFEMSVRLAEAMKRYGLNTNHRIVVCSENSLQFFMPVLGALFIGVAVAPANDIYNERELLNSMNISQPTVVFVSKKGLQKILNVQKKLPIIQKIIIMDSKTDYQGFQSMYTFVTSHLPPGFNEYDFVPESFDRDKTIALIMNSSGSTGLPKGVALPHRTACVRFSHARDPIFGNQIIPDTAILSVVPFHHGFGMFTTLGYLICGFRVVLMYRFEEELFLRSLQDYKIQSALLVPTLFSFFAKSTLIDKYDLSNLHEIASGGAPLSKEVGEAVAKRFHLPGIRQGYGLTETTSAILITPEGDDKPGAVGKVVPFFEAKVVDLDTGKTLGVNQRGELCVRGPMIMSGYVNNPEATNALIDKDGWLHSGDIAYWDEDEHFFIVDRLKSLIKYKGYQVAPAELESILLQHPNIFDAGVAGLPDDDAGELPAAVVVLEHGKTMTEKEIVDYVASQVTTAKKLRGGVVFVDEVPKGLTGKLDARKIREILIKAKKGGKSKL
Structure (SMILES),composite z-score [1],composite z-score [2],composite z-score [3],composite z-score [4],composite z-score [5],composite z-score [6],z-score [7],composite z-score (Lefty1),composite z-score [8],z-score [9]
COc1cccc([C@H]2Oc3ccc(OC)cc3C(=NOC[C@@H](C)[C@H](OCc3ccccc3)C(C)C)[C@@H]2O)c1,1.78,0.321,0.0885,0.069,0.232,0.0521,-0.789,0.709,0.872,-0.0981 (inactive)
CC(CCN1CCCc2nc(C)c(C)cc21)=NO[C@@H](C)c1cc(-c2c(C)cc(C)cc2C)no1,1.4,0.314,0.514,0.745,0.427,0.388,1.91,0.643,0.605,0.0678 (inactive)
O=C1[C@H]2[C@H]3[C@H](O)[C@H](O)CC(=NO[C@@H]4O[C@H](CO)[C@@H](O)[C@H](O)[C@H]4O)[C@H]3CC[C@H]2C(=O)N1c1cccc(Oc2ccccc2)c1,1.25,0.394,0.199,0.574,0.423,0.445,-0.873,0.802,0.13,1.14 (inactive)
CC(C)=CCCC(C)=CCON=C1C[C@@H](O)[C@@H](O)[C@@H]2[C@@H]3C(=O)N(C(C)(C)C)C(=O)[C@@H]3CC[C@@H]12,0.696,0.494,0.057,-0.0293,0.307,0.247,-0.872,0.351,0.269,0.421 (inactive)
C#CCCCON=C1C[C@@H](O)[C@@H](O)[C@@H]2[C@@H]3C(=O)N(CCC(=O)OCC)C(=O)[C@@H]3CC[C@H]12,0.997,0.929,-0.0834,0.375,1.06,0.613,0.317,0.861,0.101,-0.891 (inactive)
O=c1n(-c2ccccc2)c(=O)n2n1CC[C@@H]1C(=NOCc3ccccc3)[C@H]3O[C@H]3[C@@H](O)[C@@H]12,0.103,-0.0945,0.0844,-0.468,0.265,0.373,0.397,0.293,0.0398,0.0189 (inactive)
COC(=O)[C@H](C)NC(=O)CCC1CC(OC(=O)NCc2ccc3c(c2)OCO3)CC2(CCCC(COC(=O)NCc3cccc(C(F)(F)F)c3)O2)O1 (stereo not given in full),0.0275,0.741,0.587,0.387,0.792,0.63,-0.238,1.15,0.613,0.969 (inactive)
C=CC[C@@H]1C=C[C@H](ON=C(C)CCC(=O)OC[C@H]2O[C@H](C#Cc3ccccc3)C=C[C@@H]2Oc2ccc(C)cc2)[C@@H](CO)O1,-0.443,0.828,-0.0073,0.955,0.656,0.42,-0.0271,0.842,-0.0056,0.666 (inactive)
C=COC[C@@H]1CN2[C@@H](CC[C@@H](C)[C@@H]2c2ccc(Br)cc2)C(=O)O1,-0.559,0.151,0.18,0.212,0.0793,-0.285,-1.25,0.0005,-0.0681,0.49 (inactive)
C[C@H]1COC(=O)[C@@H]2CCCN2C(=O)[C@@H](C)COC(=O)[C@H](Cc2ccccc2)NC1=O,0.305,0.767,0.0349,0.208,0.42,0.458,-0.731,0.96,0.111,1.48 (inactive)
O=C(NN=C1C[C@@H](O)[C@@H](O)[C@@H]2[C@@H]3C(=O)N(C4CCCCC4)C(=O)[C@@H]3CC[C@H]12)OCc1ccccc1,-0.156,-0.387,-0.132,-0.195,-0.516,-0.443,0.293,-0.422,0.505,-0.0704 (inactive)
CCN1C(=O)[C@H]2[C@H]3[C@H](O)[C@H](O)CC(=O)[C@@H]3CC[C@H]2C1=O,0.562,0.899,-0.049,0.583,0.468,0.226,1.39,0.547,0.187,-0.497 (inactive)
CSCC[C@@H]1NC(=O)CC=C[C@@H](C)COC(=O)[C@@H](C)COC1=O,-0.888,-1.81,-0.948,-2.46,0.556,0.0867,1.31,-0.0168,-1.71,-0.343 (inactive)
O=C1[C@H]2[C@H]3[C@H](O)[C@H](O)CC(=NOCc4ccccc4)[C@@H]3CC[C@H]2C(=O)N1c1ccc(F)cc1F,-0.0523,-0.406,0.757,0.416,0.072,0.359,-0.332,-0.0459,-0.141,0.0336 (inactive)
CC[C@@H](c1ccccc1)n1c(=O)n2n(c1=O)[C@H]1[C@H](O)[C@@H]3O[C@@H]3C(=O)[C@H]1CC2,-0.276,0.0346,0.0786,-0.0351,0.295,0.319,0.276,0.387,0.13,-1.23 (inactive)
CC(=O)OC[C@H]1O[C@H](CCON=C2[C@H]3CCn4c(=O)n(-c5ccccc5)c(=O)n4[C@H]3[C@H](O)[C@@H]3O[C@H]23)C=C[C@@H]1OC(C)=O,-0.405,-0.169,-0.749,0.366,0.334,0.594,-0.297,0.397,-0.0229,0.416 (inactive)
CCCCC#C[C@@H]1C=C[C@H](Oc2ccc(C(=O)OC)cc2)[C@@H](COC(=O)OCC)O1,0.516,0.459,-0.0377,0.531,0.974,0.585,-0.896,0.309,0.276,-3.64 (inactive)

Structure (SMILES),composite z-score [1],composite z-score [2],composite z-score [3],composite z-score [4],composite z-score [5],composite z-score [6],z-score [7],composite z-score (Lefty1),composite z-score [8],z-score [9]
Cc1ccc(S(=O)(=O)NC(CCc2ccccc2)CC(=O)C(C)(C)C)cc1 (stereo not given),0.569,0.7,0.0786,0.821,0.615,0.939,-0.124,0.625,0.693,0.74 (inactive)
CC(C)(C)N1C(=O)[C@H]2[C@H]3[C@H](O)[C@H](O)CC(=O)[C@@H]3CC[C@H]2C1=O,-0.0303,0.237,-0.0066,-0.642,0.539,1.08,-0.662,0.49,0.138,0.166 (inactive)
C#CCCCON=C1C[C@@H](O)[C@@H](O)[C@@H]2[C@@H]3C(=O)N(c4ccc(F)cc4F)C(=O)[C@@H]3CC[C@@H]12,-0.0071,0.111,0.131,0.265,0.141,0.474,-0.633,0.322,0.238,1.04 (inactive)
CO[C@@H]1COC(=O)CC=C[C@H](C)[C@H](OC)COC(=O)[C@H](C)NC(=O)CC=C[C@H]1C,-0.347,-1.35,-0.289,-0.394,1.41,0.628,0.239,1.64,-0.54,-0.304 (inactive)
COC(=O)CC=C[C@@H](C)[C@@H](C=NOC[C@@H](O)[C@H]1O[C@@H]2OC(C)(C)O[C@@H]2[C@H]1O)NS(=O)(=O)c1ccc(C)cc1,1.93,0.607,-0.196,-0.174,0.597,0.276,-0.656,0.223,0.0146,0.543 (inactive)
O=C1C[C@@H](O)[C@@H](O)[C@@H]2[C@@H]3C(=O)N(C[C@@H]4CCCO4)C(=O)[C@@H]3CC[C@@H]12,0.318,0.476,0.181,0.517,0.848,0.657,0.52,0.42,0.208,-0.658 (inactive)
Cc1ccc(S(=O)(=O)OC[C@H]2CN3[C@H](c4ccc(Br)cc4)[C@@H](C)CC[C@H]3C(=O)O2)cc1,0.924,0.269,0.0817,0.596,1.1,1.45,1.78,0.198,0.11,-0.849 (inactive)
COC(=O)CC=C[C@@H](C)[C@@H](C=NO[C@@H](C)c1cn([C@H](CO)Cc2ccccc2)nn1)NS(=O)(=O)c1ccc(C)cc1,1.56,0.332,0.265,0.982,0.95,0.459,-0.517,0.681,0.0187,-1.28 (inactive)
CCOC(=O)[C@H](CC(C)C)NC(=O)CCC1CC(OC(=O)NCCc2ccc(F)cc2)CC2(CCCC(COC(=O)NCC3CCCCC3)O2)O1 (stereo not given in full),0.183,0.579,-0.124,0.623,0.51,0.631,-0.506,0.803,0.676,0.997 (inactive)
COc1ccc(O[C@H]2C=C[C@@H](c3ccccc3)O[C@@H]2CON=CC[C@@H]2C=C[C@H](OC(C)=O)[C@@H](COC(C)=O)O2)cc1,2.11,-0.311,0.178,0.516,0.229,0.107,0.124,0.257,0.807,-0.354 (inactive)
CCCNC(=O)OC[C@H]1O[C@H](CCON=C(C)CCN2CCCc3nc(C)c(C)cc32)C=C[C@@H]1Oc1ccc(OC)cc1,1.4,1.09,0.664,0.808,0.585,0.499,1.85,0.252,0.625,0.326 (inactive)
COC(=O)[C@@H]1CC[C@H](C)[C@@H](c2ccc(C)cc2)N1C(=O)c1ccc(C=NO[C@@H]2O[C@H](COC(C)=O)[C@@H](OC(C)=O)[C@H](OC(C)=O)[C@H]2OC(C)=O)cc1,2.08,0.68,-0.169,0.926,0.551,0.336,0.0992,1.06,0.347,0.945 (inactive)
COC(=O)[C@@H]1CC[C@H](C)[C@@H](c2ccc(C)cc2)N1C(=O)c1ccc(C=NO[C@H](C)c2cn([C@H](CO)Cc3ccccc3)nn2)cc1,0.762,1.04,0.926,-0.466,0.738,0.377,-0.406,0.957,0.295,0.184 (inactive)
C[C@@H](c1ccccc1)N1C(=O)[C@H]2[C@H]3[C@H](O)[C@H](O)CC(=O)[C@H]3CC[C@H]2C1=O,0.335,0.654,0.336,0.747,0.213,0.284,0.911,0.134,0.0458,-1.36 (inactive)
CCOC(=O)NN=C1C[C@@H](O)[C@@H](O)[C@@H]2[C@@H]3C(=O)N(Cc4ccccc4)C(=O)[C@@H]3CC[C@H]12,0.347,-0.143,0.0254,0.706,0.0086,-0.227,-0.39,0.3,0.0439,0.746 (inactive)
CC(C)CON=C1C[C@@H](O)[C@@H](O)[C@@H]2[C@@H]3C(=O)N(c4cccc(Oc5ccccc5)c4)C(=O)[C@@H]3CC[C@@H]12,0.89,0.762,0.0599,1.02,0.266,0.314,-0.289,0.13,0.561,-0.172 (inactive)
